Screens from PubChem.
A selection: hits, their analogues and other compounds. The true share with any hit is near 12%.
SARS PLP yeast: inhibitors of SARS-CoV papain-like protease in yeast. Potency, µM (top dose mostly 32.9 µM), hits mostly activators. S. cerevisiae expressing SARS-CoV PLpro, growth rescue. 330,000 tested, 0.19% active. AID 485353; calls by dose curve; note: nearly all actives have a fitted effect of over 55% in size
HCV inhibitor: blocks hepatitis C virus. Huh7.5.1 HCVcc-Cre infection, luciferase reporter, 44 h. Potency, µM (doses to about 41.8 µM), hits mostly inhibitors. 340,000 tested, 3.4% active
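After 44 h co-culture of compound, cells and HCVcc-Cre (~0.5 moi), substrate is added for 15 min at room temperature and luciferase measured over 15 sec. Cells were seeded at 1,000/well and pre-cultured 4 h.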
NS1 inh: inhibitors of influenza NS1 protein function; Potency, µM (titrated, usually from 46.1 µM); 270,000 tested, 0.4% active; AID 2326; calls by dose curve; note: actives are rising curves; nearly all actives have a fitted effect of over 50% in size
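OD600 was taken as the measure of yeast growth restored by compound in an NS1-expressing S. cerevisiae strain. Cells had been washed out of glucose medium and diluted 1:100 into galactose -URA medium, pH 6.0.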
Pf growth 96h: inhibits malaria parasite growth, 96 h; P. falciparum luciferase reporter growth, 96 h; AID 504834; 320,000 tested, 6.9% active; Potency, µM (series often up to 28.7 µM), most hits filed as inhibitors
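Cell-based qHTS: luciferase-tagged P. falciparum in erythrocytes (2% hematocrit, 0.05% parasitemia final) incubated with compounds for 96 hours, 37 C, 5% CO2; luciferase detection reagent then added and luminescence measured.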
Pf growth 48h: inhibits P. falciparum growth in the first generation, 48 h; 310,000 tested, 5.9% active; Potency, µM (highest dose often 28.7 µM), most hits filed as inhibitors; P. falciparum luciferase growth in erythrocytes, 48 h
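Firefly luciferase activity from engineered P. falciparum reports growth; inhibitors lower the luminescent signal. Cultures contained 2% hematocrit erythrocytes at 0.1% final parasitemia.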
AMA1-RON2 inh: disrupts binding of P. falciparum AMA1 to RON2 | AlphaScreen AMA1-biotinylated RON2 peptide binding | Potency, µM (doses to about 58.2 µM), usual class: inhibitors | 360,000 tested, 0.2% active | AID 720542; note: nearly all actives have a fitted effect of over 45% in size
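AMA1 (3D7) with his tag at 25 nM final met compounds first, then biotinylated RON2 peptide at 25 nM; detection used donor plus acceptor beads, 10 µg/mL apiece, read by AlphaScreen after 30 min at room temperature.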
Of the large screens only hits and unclear results are named; the others gave an inactive call. Unless noted, calls come from the whole dose curve; as a rule, active = well fitted curve in the direction sought with a large enough effect; inconclusive = small, poorly fitted or top-dose-only effect, or another doubt; inactive = no such curve, though single readings can be large; an effect the other way counts as inactive or inconclusive.

CS(=O)(=O)Nc1ccc(C2=NN(S(C)(=O)=O)C(c3ccc4c(c3)OCO4)C2)cc1 (stereo not given)	Pf growth 96h 2.9µM
CC1CCCCN1S(=O)(=O)c1cccc(S(=O)(=O)N2CCOCC2)c1 (stereo not given)	Pf growth 48h inconclusive
CCOC(=O)C(/C(N)=N/C(=O)Nc1ccccc1)=C(\C)O	Pf growth 96h 9.3µM
Cc1cc(Br)ccc1NC(=O)C1C2CCC(O2)C1C(=O)O (stereo not given)	Pf growth 96h inconclusive
COc1cc2c(C(=O)NCc3ccccn3)cn(C)c(=O)c2cc1OC	none
C1CCN(CCCNC2C3CC4CC(C3)CC2C4)C1 (stereo not given)	HCV inhibitor 2.5µM, Pf growth 96h inconclusive, Pf growth 48h inconclusive
CCc1cccc(NC(=O)CNC(=O)N2CC(=O)Nc3ccccc32)c1	none
COc1ccccc1-c1nnc(-c2ccc(C)cc2)o1	HCV inhibitor inconclusive (no result: SARS PLP yeast, NS1 inh, Pf growth 96h, Pf growth 48h)
CCCCNc1c(-c2ccc(OC)c(SC(C)CC)c2)nc2cc(C)ccn12 (stereo not given)	HCV inhibitor 7.08µM (no result: NS1 inh, Pf growth 96h, Pf growth 48h)
CCN(CC)S(=O)(=O)c1ccc(N2CCOCC2)c(NC(=O)c2ccc(N3CCCC3=O)cc2)c1	HCV inhibitor inconclusive, Pf growth 96h 15µM, Pf growth 48h 7.4µM (no result: NS1 inh)
O=S(=O)(c1ccc(Cl)cc1)N1CCN(C(=S)Nc2ccccc2F)CC1	Pf growth 96h inconclusive, Pf growth 48h 0.93µM (no result: NS1 inh)
CNC(=O)C(=O)NCC1CCCN1S(=O)(=O)c1cccs1 (stereo not given)	none (no result: NS1 inh)
O=C(NCc1ccccc1F)c1ccc(S(=O)(=O)N2CCCCCC2)cc1	Pf growth 96h inconclusive, Pf growth 48h inconclusive (no result: NS1 inh)
Cc1ccc(CN2CC(=O)N3[C@H]4c5ccccc5OC[C@@H]4[C@H](c4ccccc4)[C@]3(C)C2=O)cc1	HCV inhibitor inconclusive, Pf growth 96h inconclusive, Pf growth 48h 9.3µM (no result: NS1 inh)
CCOC(=O)/C(C#N)=C/C1=C(N2CCOCC2)CC(C)(C)OC1	none
Cc1sc2nc3c(C(=O)N4CCCC4)cc(C(=O)c4ccccc4O)cn3c(=O)c2c1C	HCV inhibitor inconclusive, Pf growth 96h inconclusive, Pf growth 48h 13.1µM
Cc1ccc(NC(=O)C2CCCN2C(=O)OC(C)(C)C)cc1C (stereo not given)	Pf growth 96h inconclusive, Pf growth 48h inconclusive
COc1ccc(CN(C(=O)c2ccco2)c2ccccc2)cc1	none
Cc1ccc(N=C2SC(C(=O)O)CC(=O)N2C)cc1C (stereo not given)	Pf growth 96h 12µM
Cc1c(C)c2cc(Cl)c(OCC(=O)NC3CC(C)(C)NC(C)(C)C3)cc2oc1=O	HCV inhibitor inconclusive, Pf growth 96h inconclusive, Pf growth 48h inconclusive
Cc1ccc(NS(=O)(=O)c2ccc3c(c2)NC(=O)CO3)cc1C	Pf growth 96h 9.28µM
COCCNC(=O)/C(C#N)=C/c1c(N2CCN(c3ccc(OC)cc3)CC2)nc2c(C)cccn2c1=O	Pf growth 96h inconclusive (no result: Pf growth 48h)
O=C(NCc1ccccc1F)C(=O)NCC1CCCN1S(=O)(=O)c1cccs1 (stereo not given)	Pf growth 96h inconclusive, Pf growth 48h inconclusive (no result: NS1 inh)
CCCCNc1c(-c2ccc(OC)c(SC(C)CC)c2)nc2ccc(C)cn12 (stereo not given)	HCV inhibitor inconclusive (no result: NS1 inh, Pf growth 96h, Pf growth 48h)
CC1CCCN(C(=O)CCNS(=O)(=O)c2ccc3c(c2)c(=O)n(C)c(=O)n3C)C1 (stereo not given)	none
CCOc1ccc(NC(=O)CN(C)C(=O)c2cc([N+](=O)[O-])ccc2Sc2ccccc2)cc1OCC	HCV inhibitor inconclusive (no result: SARS PLP yeast, NS1 inh, Pf growth 96h, Pf growth 48h)
CC(C)CCn1nnnc1C(c1ccc(N(C)C)cc1)N1CCN(C(=O)c2ccco2)CC1 (stereo not given)	Pf growth 96h 10µM, Pf growth 48h inconclusive
Cc1c(N=Cc2c(O)n(CCc3ccc(F)cc3)c(=O)[nH]c2=O)c(=O)n(-c2ccccc2)n1C	Pf growth 96h 10.4µM
Cc1ccc(NC(=O)CC(C)S(=O)(=O)c2ccc3c(c2)NC(=O)CO3)cc1C (stereo not given)	Pf growth 96h 11.7µM, Pf growth 48h inconclusive
O=C(c1cc(C(=O)N2CCOCC2)c2nc3ccccc3n2c1)c1ccccc1O	Pf growth 96h inconclusive, Pf growth 48h inconclusive
O=C(/C=C\c1ccccc1[N+](=O)[O-])Nc1ccccc1	none (no result: NS1 inh)
COc1ccc(C(CCN2CCCCC2)c2c(OC)cc(OC)c3c(-c4ccccc4)cc(=O)oc23)cc1 (stereo not given)	HCV inhibitor 2.8µM, Pf growth 96h 9.3µM, Pf growth 48h 10µM
COc1ccc(C2=NS(=O)(=O)N(C)C(C(=O)Nc3ccc(C(C)=O)cc3)=C2)cc1OC	HCV inhibitor 11.2µM
CN(c1ccccc1)S(=O)(=O)c1cccc(NC(=O)C2CC(=O)N(Cc3ccccc3)C2)c1 (stereo not given)	HCV inhibitor 13µM, Pf growth 96h inconclusive, Pf growth 48h inconclusive
CCC1CCC(NC(=O)Nc2cccc(OC)c2)CC1 (stereo not given)	none
CC(C)CC(=O)NC(=S)Nc1ccc(NC(=O)c2ccco2)cc1	Pf growth 96h 6.6µM, Pf growth 48h inconclusive
COCc1cccc(-c2csc(C(C)(O)c3cccc(F)c3)n2)c1 (stereo not given)	none (no result: SARS PLP yeast, HCV inhibitor, NS1 inh, Pf growth 96h, Pf growth 48h)
CCCCN(C)C(=O)C1CCCN(S(=O)(=O)c2ccc3c(c2)CC(C)N3C(=O)C2CC2)C1 (stereo not given)	Pf growth 96h 13.1µM, Pf growth 48h inconclusive
CSc1ccccc1NC(=O)CN(C)C(=O)C1CCN(C(=O)Nc2ccccc2)CC1	Pf growth 48h inconclusive (no result: NS1 inh)
CCCOc1ccc(C(=O)NNC(=S)NC(=O)c2cc(-c3ccc(Cl)cc3)nc3ccccc23)cc1	HCV inhibitor 16µM, Pf growth 48h inconclusive
Cc1ccc(C)c(NC(=O)CN(C)C(=O)c2ccc(-c3ccc(Cl)cc3)o2)c1	HCV inhibitor inconclusive, Pf growth 96h 13µM, Pf growth 48h 1.5µM (no result: NS1 inh)
O=C(NCCc1csc(-c2cccnc2)n1)c1ccc(Br)o1	HCV inhibitor inconclusive, Pf growth 96h 8.28µM, Pf growth 48h inconclusive
CCC1CCCCN1S(=O)(=O)c1ccc(NC(=O)c2snnc2C)cc1 (stereo not given)	HCV inhibitor inconclusive, Pf growth 48h inconclusive
CN(C)CC(O)COC(c1ccccc1)c1ccccc1 (stereo not given)	none (no result: NS1 inh)
Cc1ccc(NC(=O)c2cc(-c3ccccc3)nn2-c2ccccc2)c(Br)c1	HCV inhibitor inconclusive, Pf growth 96h 11.7µM, Pf growth 48h inconclusive
NC(=O)C1CN(C(=O)c2nn(Cc3ccccc3)c(=O)c3ccccc23)c2ccccc2O1 (stereo not given)	Pf growth 96h inconclusive, Pf growth 48h inconclusive (no result: NS1 inh)
Cc1ccc(C(=O)NCC2CCCN2S(=O)(=O)c2cccs2)cc1C (stereo not given)	Pf growth 96h inconclusive, Pf growth 48h inconclusive (no result: NS1 inh)
Cc1cc(-c2ccc(S(=O)(=O)N(C)c3ccc(C)c(C)c3)s2)on1	HCV inhibitor 11µM
COc1ccccc1NS(=O)(=O)c1cccc(NC(=O)C2CC(=O)N(Cc3ccccc3)C2)c1 (stereo not given)	HCV inhibitor 14µM, Pf growth 48h inconclusive (no result: NS1 inh)
Nc1nsc2ccccc12	HCV inhibitor 11µM, Pf growth 48h inconclusive
COc1ccc(CCNC(=O)COc2coc(CN3c4ccccc4CC3C)cc2=O)cc1OC (stereo not given)	HCV inhibitor 11µM, Pf growth 96h inconclusive, Pf growth 48h 9.3µM (no result: NS1 inh)
